Screening results from PubChem BioAssay.
Hits are enriched below; roughly 5.7% of the tested compounds scored in any of these assays.
TGFb SMAD3 inh = qHTS for Inhibitors of TGF-b; HepG2 CAGA-GFP TGF-b/SMAD3 reporter, GFP fluorescence, 18 h; TGF-beta stimulated, 500 pg/mL final; AID 588855, 2011; Potency, µM (highest dose often 46.1 µM), for inactives: top-dose activity, negative = inhibition, hits mostly inhibitors; actives 1.2% (n = 410,000); note: potency is the fitted concentration of half-maximal effect; % is set by controls: 0 for no effect and ±100 for the full control effect; nearly all actives have a fitted effect of over 65% in size
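Using HEPG2 CAGA-GFP reporter cells at 1000 cells/well, we pinned test compounds, stimulated with recombinant TGF-beta (500 pg/mL final) and measured total well GFP after 18 h.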
ATXN viability = Viability Counterscreen for Primary qHTS for Inhibitors of ATXN expression | S2 cells (HEK-293 line with an ATXN2-luciferase reporter) viability, CellTiter-Fluor protease fluorescence, 24 h | AID 651635, 2014 | actives 0.49% (n = 400,000) | Potency, µM (top dose mostly 56.7 µM), usual class: cytotoxic; note: potency is the fitted concentration of half-maximal effect; nearly all actives have a fitted effect of over 40% in size
ATXN2 expr inh = Primary qHTS for Inhibitors of ATXN expression; Potency, µM (titrated, usually from 57 µM), inactives show at the highest dose activity change, negative = inhibition, actives largely listed as inhibitors; actives 0.72% (n = 360,000); HEK-293 ATXN2-luciferase reporter, luminescence, 24 h; note: potency is the fitted concentration of half-maximal effect; % is set by controls: 0 for no effect and ±100 for the full control effect; nearly all actives have a fitted effect of over 55% in size
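qHTS (up to 57 uM final) was run with 24 h compound exposure of reporter cells at 37 °C. Each well was multiplexed: SteadyGlo luminescence measured ATXN2-luciferase expression after a fluorogenic Gly-Phe-AFC viability readout (25 uM final).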
HepG2 tox = qHTS for Inhibitors of TGF-b: Cytotox Counterscreen. HepG2 CAGA-GFP viability, ATP luminescence, 18 h. Potency, µM (highest dose often 46.1 µM), for inactives: at the highest dose activity change, negative = cytotoxicity, hits mostly cytotoxic. actives 0.76% (n = 410,000). AID 588856, 2011; note: potency is the fitted concentration of half-maximal effect
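CellTiter-Glo luminescence gave cytotoxicity after 18 hours at 37 degrees C. The cells were HepG2 CAGA-GFP in 1% FBS DMEM, stimulated with 500 pg/mL TGF-beta after compound addition. %Activity was normalised to no-cell wells (complete cell-killing) and DMSO (no toxicity), and curves were fitted and classified.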
IL-1B inflam inh = qHTS for Inhibitors of Inflammasome Signaling: IL-1-beta AlphaLISA Primary Screen; AID 743279, 2014; activity change, % at 57.5 µM; actives 4.7% (n = 360,000); THP-1 LPS/ATP IL-1B secretion, AlphaLISA, 16 h; active compounds read low; in the data active = activity change below about -50%; inconclusive = mostly about -30% to -49%; note: % is set by controls: 0 for no effect and ±100 for the full control effect
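THP-1 cells pretreated 1 hr with compounds (up to 57.5 uM final), then stimulated with LPS (250 ng/mL final) plus ATP (1.25 mM final); secreted IL-1B measured by AlphaLISA after 16 hr, decreased signal indicating inhibition.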
* = called active by the depositor; i = inactive; u = inconclusive; x = no result shown; [ ] = dose if it differs, or a comment. Unless noted, calls come from the whole dose curve; as a rule, active = well fitted curve in the direction sought with a large enough effect; inconclusive = small, poorly fitted or top-dose-only effect, or another doubt; inactive = no such curve, though single readings can be large; an effect the other way counts as inactive or inconclusive.

SMILES	TGFb SMAD3 inh	ATXN viability	ATXN2 expr inh	HepG2 tox	IL-1B inflam inh
O=C(Cn1c(-c2ccccc2)c[n+]2ccsc12)c1ccc(Br)cc1	-5%	u	-25%	-16%	-86*
CN1CC2=Cc3ccccc3OC23Oc2ccccc2C=C3C1	u	u	-25%	-86%	-117*
CC1CCN(S(=O)(=O)c2ccc3c(ccc(=O)n3CC(=O)NCc3ccccc3Cl)c2)CC1	-31%	i	14%	-31%	x
Cc1ccc2oc(C(=O)N3CCC(O)(c4cccc(C(F)(F)F)c4)CC3)c(C)c2c1	u	i	31%	-39%	-52*
CCSc1nnc(NC(=O)NC(CC)(C(F)(F)F)C(F)(F)F)s1	13µM*	u	u	-86%	u
O=S(=O)(c1ccc2nc(Nc3ccccc3)ccc2c1)N1CCCCC1	u	i	-5%	-31%	-67*
COc1cccc(Nc2sc(C(=O)c3ccc(F)cc3)c(N)c2C(=O)NCc2ccc(Cl)cc2)c1	u	i	-14%	-40%	x
Nc1nc(-c2cc3ccccc3o2)cs1	-18%	i	102%	-6%	-75*
CC(C)(C)C(=O)NCC(c1ccc2c(c1)OCO2)N1CCOCC1 (stereo unspecified)	2%	x	x	8%	x
COc1ccc(/C=C2\SC(=N)N(c3nccs3)C2=O)cc1OC	-25%	u	11µM*	-10%	-1
Clc1ccc(Cn2c(/C=C/c3ccco3)nc3ccccc32)cc1	3%	i	38%	8%	-94*
Clc1cccc(CNc2ncnc3nc[nH]c23)c1	-1%	x	x	-7%	x
CCOC(=O)c1ncn2c1CN(C)C(=O)c1cc(F)ccc1-2	15%	i	2%	-22%	-53*
CC(=O)c1sc(N/N=C\c2ccc(Br)cc2)nc1C	30%	i	51%	-5%	-3
O=C(NCc1ccc2c(c1)OCO2)c1ccco1	20%	i	8%[11.3 µM]	5%	20
CN1C(=O)/C(=C/c2cc(N=Nc3ccccc3)ccc2O)SC1=S	u	28µM*	u	-10%	27
CCOC(=O)c1c(C)[nH]c(C)c1S(=O)(=O)N1CCCC(C(=O)N2CCN(c3cc(C)ccc3C)CC2)C1 (stereo unspecified)	u	u	u	-25%	x
CCOC(=O)c1cnc2c(C)c(Cl)ccc2c1Nc1ccc(C)cc1C	13%	i	-13%	-11%	x
CCC1CN(Cc2cccn2-c2ccccn2)Cc2cc(OC)ccc2O1 (stereo unspecified)	x	i	x	x	x
Cc1cc(Nc2cnc3ccccc3n2)n(-c2ccccc2)n1	u	i	-11%	-23%	-21
CC(C)N1CSC(=S)N(Cc2ccccc2)C1	13%	u	u	-15%	-99*
Cc1ccc(C(=O)NCCc2nnc3n2CCN(Cc2ccnc4ccccc24)CC3)c(C)c1	x	i	x	x	x
O=C(c1ccoc1)N1CCC2(CC1)Oc1ccc(F)cc1C(=O)C21CC(c2ccc(Cl)cc2)=NO1 (stereo unspecified)	14%	i	-17%	5%	-56*
COC(=O)c1cc(=O)n(Cc2cccs2)c(=Nc2ccc(F)cc2)s1	u	27µM*	21µM*	-73%	-4
Cc1occc1-c1nnc(SCC(=O)Nc2ccccc2N2CCCCC2)n1C	-11%	i	6%	-12%	-53*
Cn1c(C(=O)NCc2ccccc2Cl)cc2sc(Cl)cc21	x	x	x	-26%	x
